# mIDH1 inhibitor: qHTS for Inhibitors of mutant isocitrate dehydrogenase 1 (IDH1): qHTS | Isocitrate dehydrogenase [NADP] cytoplasmic (Homo sapiens), O75874 | Potency, µM (series often up to 76.6 µM), for inactives: at the top dose activity change, negative = inhibition, actives largely listed as inhibitors | IDH1-R132H enzyme, NADPH consumption, diaphorase/resazurin fluorescence | 0.093% of 390,000 active; also: % is scaled to controls: 0 for no effect and ±100 for the full control effect; nearly all actives have a fitted effect of over 65% in size
#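 IDH1-R132H (0.5 ug/mL) preincubated 30 min with compound, then NADPH (0.016 mM) and alpha-KG (2 mM) added; 80 min at RT, pH 7.5. Remaining NADPH coupled via diaphorase/resazurin to fluorescence (540/590 nm); concentration-response curves normalized to no-enzyme control.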
# HttQ103 aggreg: qHTS Multiplex Assay to Identify Dual Action Probes in a Cell Model of Huntington: Aggregate Formation (GFP); 1.1% of 220,000 active; PC12 HttQ103-GFP aggregates, Acumen cytometry, 40 h; AID 1688, 2009; Potency, µM (titrated, usually from 46.1 µM), inactives show at the top dose activity change, negative = inhibition, actives largely listed as inhibitors; also: % is scaled to controls: 0 for no effect and ±100 for the full control effect; nearly all actives have a fitted effect of over 60% in size
#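 Ecdysone-promoter PC12 model expressing HTT exon 1 Q103 fused to GFP, induced by tebufenozide at 100 nM final. Compounds titrated; aggregates sized 1–25 µm scored on a 488 nm laser cytometer.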
# HTT ATP protect: qHTS Multiplex Assay to Identify Dual Action Probes in a Cell Model of Huntington: Cytoprotection (ATP) | PC12 HTT-Q103 induced, cytoprotection, ATP luminescence, 40 h | Potency, µM (doses to about 56.4 µM), for inactives: cytoprotection (ATP increase), usual class: activators | 0.14% of 230,000 active; also: % of control where 0% means no effect; nearly all actives have a fitted effect of over 45% in size
#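 Cells were plated at 1500 per well in phenol red-free DMEM with 5% equine and 5% calf serum. Tebufenozide (100 nM final) and compounds were added, then ATPlite reagent, and luminescence was read.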
# NPSR antag: qHTS Assay for Antagonists of the Neuropeptide S Receptor: cAMP Signal Transduction | AID 1461, 2008 | Potency, µM (titrated, usually from 38.3 µM), for inactives: at the highest dose activity change, negative = inhibition, usual class: inhibitors | CHO-NPSR cells, cAMP TR-FRET, antagonist mode | 1% of 220,000 active | Q6W5P4; also: % is scaled to controls: 0 for no effect and ±100 for the full control effect; nearly all actives have a fitted effect of over 50% in size
# Target sequence (Q6W5P4 whole entry, looked up): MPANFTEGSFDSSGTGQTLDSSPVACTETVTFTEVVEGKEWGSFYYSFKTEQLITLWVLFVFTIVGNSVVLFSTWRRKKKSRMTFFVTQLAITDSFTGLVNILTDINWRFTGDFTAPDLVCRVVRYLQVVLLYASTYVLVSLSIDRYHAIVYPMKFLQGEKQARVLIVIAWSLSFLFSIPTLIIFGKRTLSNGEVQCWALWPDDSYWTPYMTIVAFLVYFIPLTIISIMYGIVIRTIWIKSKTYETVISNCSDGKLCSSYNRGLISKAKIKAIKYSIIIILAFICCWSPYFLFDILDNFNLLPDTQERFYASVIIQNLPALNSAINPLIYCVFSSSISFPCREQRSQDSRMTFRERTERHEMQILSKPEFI
# AT treatment: qHTS Assay for Identifying a Potential Treatment of Ataxia-Telangiectasia | F2112 A-T fibroblasts, KAP-1 phosphorylation AlphaLISA; neocarzinostatin DNA damage 30 min before lysis | Potency, µM (titrated, usually from 57.5 µM), for inactives: at the top dose activation, most hits filed as activators | 0.19% of 320,000 active; also: % of control where 0% means no effect; nearly all actives have a fitted effect of over 45% in size
#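 hTERT-immortalized A-T patient fibroblasts (F2112), 500 cells/well in OPTI-MEM, 1% FBS, got compounds for 60 min, then NCS for 30 min at 37C. Lysates were then assayed for phospho-KAP-1 by AlphaLISA (anti-pKAP1 donor, anti-KAP1 acceptor beads), 6 hr at 25C.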
# * = called active by the depositor; ? = inconclusive; nt = no result given; [ ] = another dose, or the depositor's remark. An excerpt weighted towards active compounds, which were near 1.1% of everything screened. Calls follow the shape of the dose curve; as a rule, active = well fitted curve in the direction sought with a large enough effect; inconclusive = small, poorly fitted or top-dose-only effect, or another doubt; inactive = no such curve, though single readings can be large; an effect the other way counts as inactive or inconclusive. Potency is read from the fitted curve at half-maximal effect.
SMILES,mIDH1 inhibitor,HttQ103 aggreg,HTT ATP protect,NPSR antag,AT treatment
C=C1NC(=O)c2cc(CN(C)c3ccc(C(=O)N[C@@H](CCC(=O)O)C(=O)O)s3)ccc2N1,nt,-20%,?,nt,nt
C[C@@H]1CN=C2N(CCNC(=O)CCC3CCCCC3)[C@H](Cc3ccc(O)cc3)CN21,-15%,18%[9.22 µM],31%[10 µM],-31%,4%
CC(C)C1=C[C@@]23CC[C@@H]4[C@](C)(CCC[C@@]4(C)C(=O)O)[C@@H]2C[C@@H]1[C@@H](C(=O)O)[C@@H]3C(=O)O,nt,nt,-11%[10 µM],nt,nt
O=C(CNC(=O)c1ccc(F)cc1)N/N=C/c1cc(Br)ccc1OCc1ccccc1,10%,?,nt,-29%,1%
N#Cc1c(NC(=O)Cn2c(=O)oc3ccccc32)oc(-c2ccccc2)c1-c1ccccc1,-1%,20µM*,9%,-12%[46.1 µM],-3%
OC(COCc1ccc(Cl)cc1)CN1CCCCC1 (configuration not stated),5%,nt,nt,nt,12%
C=CCNc1ncnc2ccccc12,7%,-22%,9%,-5%[46.1 µM],7%
Cc1ccc2cc(C(c3nnnn3C3CCCC3)N(Cc3ccco3)Cc3cccs3)c(=O)[nH]c2c1 (configuration not stated),2%,-5%,0%,?,-4%
COc1cc(C2C=C(C34CC5CC(CC(C5)C3)C4)NC(=S)N2)cc(OC)c1OC (configuration not stated),-5%,-25%,-14%,10µM*,-1%
Nc1nnc(Cc2ccc(Cl)c(Cl)c2)s1,4%,5.6µM*,-3%,2%[46.1 µM],-1%
CC1CC(C)CN(S(=O)(=O)c2ccc(C(=O)Nc3nnc(-c4cccs4)o3)cc2)C1 (configuration not stated),-8%,7.9µM*,-71%,-9%[46.1 µM],-4%
COc1ccc(S(=O)(=O)N2CCOCC2)cc1C(=O)N(C)CCOc1ccc(Cl)cc1,5%,nt,nt,nt,7%
c1ccc(CCc2ccccc2-c2nc(-c3cccnc3)no2)cc1,9%,20µM*,-13%,-22%[46.1 µM],40µM*
CSc1ccc(CNC(=O)C2CCCN(S(=O)(=O)N(C)c3ccc(F)cc3)C2)cc1 (configuration not stated),3%,nt,nt,nt,nt
CCOc1cc(-c2nc(-c3ccccc3)c(-c3cc([N+](=O)[O-])ccc3C)[nH]2)ccc1O,1%,?,-87%,?,nt
CCOC(=O)c1sc(NC(=O)CSc2nc(C)cc(-c3ccccc3)n2)c(C#N)c1C,0%,11%,13%[10 µM],-21%[46.1 µM],-7%
C=C1CCC2[C@](C)(CO)[C@H](O)CC[C@@]2(C)[C@@H]1C/C=C1/C(=O)OC[C@H]1O (some centres not stated),nt,nt,7.1µM*,nt,nt
CCOC(=O)CS(=O)(=O)c1nc(-c2ccccc2)cc(C(F)(F)F)n1,-1%,-24%[9.22 µM],?,10µM*,-4%
CC(=O)c1c(O)c2ccccc2n(C)c1=O,4%,-8%,?,-10%,8%
O=C(c1ccc(Cl)cc1)N1CCC(O)(CSc2ccc(Cl)cc2Cl)CC1,1%,10µM*,37%[10 µM],?,-4%
O=c1cc(-c2ccccc2Cl)oc2ccc([N+](=O)[O-])c(O)c12,-5%,?,?,-23%,-20%
N=c1c2c(-c3ccccc3)c(-c3ccccc3)n(Cc3ccco3)c2ncn1Cc1ccccc1,1%,?,-115%,10µM*,2%
Cc1ccc(C)c(S(=O)(=O)Nc2ccccc2C(=O)Nc2cc(C)on2)c1,-3%,10µM*,-65%,-15%[46.1 µM],17%
O=C(NNc1nc2ccc(Cl)cc2s1)c1cc(-c2cccs2)nc2ccccc12,9%,14µM*,nt,2%,-4%
Cc1cc(N/N=C/c2ccccc2O)nc(-c2ccccc2O)n1,3%,2%,-19%[10 µM],-38%,1%
SMILES,mIDH1 inhibitor,HttQ103 aggreg,HTT ATP protect,NPSR antag,AT treatment
CCOc1ccc2nc(SC3CC(=O)N(c4ccc(OC)cc4)C3=O)sc2c1 (configuration not stated),5%,?,-111%,-18%[46.1 µM],5%
CN(C)S(=O)(=O)c1ccc(C(=O)Nc2nnc(-c3cccs3)o2)cc1,5%,?,28%[10 µM],-21%,-4%
CC1C(c2ccccc2)N(C)C(c2ccccc2)CC1(O)c1ccccc1 (configuration not stated),4%,?,-4%,?,10µM*
Cc1cc(C)cc(NC(=O)Cn2c(=O)n(C(C)C)c(=O)c3oc4ccccc4c32)c1,-14%,nt,nt,nt,nt
Oc1ccc(COCc2ccc(F)cc2)c2cccnc12,nt,nt,nt,nt,2%
CCn1c2ccccc2c2cc(/C=N/n3cn[nH]c3=S)ccc21,1%,-13%,-26%,?,-2%
CC1/C(=N/O)CC(c2ccccc2)N(C)C1c1ccccc1 (configuration not stated),3%,-5%,37%[10 µM],-4%[46.1 µM],-10%
CCOc1ccc(CCN2C(=O)C(=O)N([C@H](CCCN(C)Cc3ccccc3)CNCc3ccccc3)C[C@@H]2C(C)C)cc1,nt,-26%[9.22 µM],-74%[10 µM],-46%,40µM*
CN1C(=O)c2ccccc2Sc2ccc(NC(=O)N3CCN(c4ccc(F)cc4)CC3)cc21,-19%,nt,nt,nt,nt
Cn1c(N2CCOCC2)c(/C=N/OC(=O)c2ccc(F)cc2)c2ccccc21,1%,?,-19%,-18%[46.1 µM],35µM*
Cc1ccc(Cn2c(NCCc3ccccc3)nc3c2c(=O)n(C)c(=O)n3C)cc1,11%,?,-29%,-6%[46.1 µM],8%
O=S(=O)(CCC(F)=C(F)F)c1nnnn1C1CCCCC1,nt,nt,4µM*,nt,nt
c1ccc(-c2cn(-c3ccccc3)c3[n+]2CCCS3)cc1,6%,0%[9.22 µM],12%[10 µM],24%,8%
CCN1/C(=C/c2ccc3ccccc3[n+]2CCCS(=O)(=O)[O-])C=Cc2cc(C)ccc21,3%,nt,nt,nt,0%
COc1ccc(C2c3c(-c4ccc(F)cc4)n[nH]c3C(=O)N2c2ccccc2)cc1OC (configuration not stated),3%,nt,nt,nt,nt
CC(=O)c1c(O)c2ccccc2n(C(C)C)c1=O,-10%,13µM*,-31%,26%,5%
COCc1ccc(O)c2ncccc12,7%,11µM*,-73%[10 µM],4µM*,nt
O=C(NC1CCS(=O)(=O)C1)/C(=C/c1ccco1)NC(=O)c1ccccc1 (configuration not stated),-15%,0.18µM*,0.14µM*,1%,8%
CCOC(=O)c1sc(NC(=O)c2ccncc2)c(C#N)c1C,0%,20µM*,nt,5%,-11%
CCCCOc1ccc(/C=N/NC(=S)Nc2cc(C)ccc2C)cc1,-5%,-12%,-22%,-13%[46.1 µM],0%
NS(=O)(=O)c1ccc(NC(=O)CSc2ncnc3ccccc23)cc1,-1%,-2%,8.9µM*,-51%,0%
